We go through 10 molecules from PubChem BioAssay (EPA / NIEHS).

Inconclusive results are not listed. A structure can be active in one record and inactive in another. Activity calls are given as the source filed them. How the source made its calls, unless noted: active means hit-call score of the fitted dose curve at least 0.9, where 1 is the maximum; inactive means score below 0.9.

Assay [1] is described as follows: CCTE_Mundy_HCI_Cortical_NOG_NeuronCount: CCTE's Neurite Outgrowth Assay in rat cortical cells for Neuron Count, Mundy Lab (AID 2284236; active means hit-call score of the fitted dose curve at least 0.9, where 1 is the maximum;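 further: neurons counted by imaging betaIII-tubulin and Hoechst stained cortical cells; cells exposed to compound for about 48 hours before fixation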). An outline of the steps:
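Read-out: neuron number by high-content imaging of betaIII-tubulin (Alexa Fluor-488) and Hoechst-labelled rat primary cortical cells.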

A short description of assay [2]: CCTE_Mundy_HCI_Cortical_NOG_BPCount: CCTE's Neurite Outgrowth Assay in rat cortical cells for Branch Point Count, Mundy Lab (AID 2284237).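 On AC50: branch points counted about two days after chemical exposure.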 The method, boiled down:
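Measured 50.33 h after dosing, this morphology endpoint uses rat primary cortical cultures labelled for betaIII-tubulin. Branch points are quantified by high-content imaging, with DMSO as negative control and baseline.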

Assay [3] is described as follows: CCTE_Mundy_HCI_hNP1_Casp3_7: CCTE's Caspase-Glo 3/7 Assay in human neuroprogenitor cells for Apoptosis, Mundy Lab (AID 2284240). An outline of the steps: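 Apoptosis is scored by activated caspase-3/7 luminescence in WA09-derived neural progenitor cells, measured 26.5 h after chemical dosing. Values represent gain of signal relative to DMSO vehicle.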
Assay [4] can be described thus: CCTE_Mundy_HCI_hNP1_CellTiter: CCTE's Cell Titer-Glo 2 Assay in human neuroprogenitor cells for Viability, Mundy Lab (AID 2284241; active means hit-call score of the fitted dose curve at least 0.9, where 1 is the maximum;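 on AC50: a hit is a drop in ATP luminescence versus DMSO meaning reduced viability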). An outline of the steps:
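Human neural progenitor cells (hNP1, WA09-derived) were plated on poly-L-ornithine/laminin and grown 40 to 44 hours at 37 °C, 5% CO2 before chemical addition. Twenty-four hours later, ATP was measured by CellTiter-Glo luminescence; loss of signal versus DMSO indicates reduced viability.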
A general note: ATP-based viability assays read luminescence as a measure of living cells.

Assay [5] can be described thus: CCTE_Mundy_HCI_Cortical_Synap_Neur_Matur_NeuronCount: CCTE's Synaptogenesis and Neurite Maturation Assay in rat cortical cells for Neuron Count, Mundy Lab (AID 2284242; active means hit-call score of the fitted dose curve at least 0.9, where 1 is the maximum;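 on AC50: hits reduce neuron count versus DMSO baseline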). The method, boiled down:
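Rat primary cortical cells, AraC added at DIV 5, dosed with media change from DIV 7 to DIV 12. Fixed, Hoechst-stained and immunolabelled for MAP2 and synaptophysin; neuron number counted by high-content imaging, loss fitted versus DMSO.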

The nature of assay [6]: UKN4_HCS_LUHMES_cell_viability: Viability Assessment in the University of Konstanz (UKN) Leist Lab Neurite Outgrowth Assay in human LUHMES cells (UKN4) (AID 2284232). An outline of the steps:
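LUHMES precursors differentiated 2 days, replated at 30000 cells/well without cAMP/GDNF, then compound-treated 24 h. Viability from Hoechst H-33342 and calcein-AM live staining (30 min) by high-content fluorescence imaging; bidirectional fit versus DMSO.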

Read-out in assay [7]: Secreted IgG (sIgG), gene 3500
Description: BSK_BT_sIgG: BioMAP Diversity Plus: BT Assay for Secreted IgG (sIgG) Biomarker Activity (AID 2284226). The conditions noted are these: primary human B cells with PBMC. The method, boiled down:
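Human B cell plus PBMC co-culture; secreted IgG measured by ELISA 24 h after chemical dosing. Response fitted in positive direction relative to DMSO baseline.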

The nature of assay [8]: BSK_BT_Bcell_Proliferation: Viability Assessment in the BioMAP Diversity Plus: BT Assay for B cell Proliferation (AID 2284227). Particulars: primary human B cells with PBMC. An outline of the steps:
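Human B cell/PBMC co-culture; test chemical added; 72 h; TCA fix (10%), 0.1% SRB stain, A560 for total protein as a proliferation read-out; positive-direction fit vs DMSO baseline.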

Read-out in assay [9]: Interleukin 6 (IL6), IL6 (gene 3569)
The assay can be described thus: BSK_BT_xIL6: BioMAP Diversity Plus: BT Assay for Interleukin 6 (IL6) Biomarker Activity (AID 2284228). Particulars: primary human B cells with PBMC. An outline of the steps:
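Readout: secreted IL-6 via Luminex xMAP multiplex, 24 h post-dosing. System: primary human B cells co-cultured with PBMC. Signal change scored relative to DMSO vehicle, positive fitting direction.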

Read-out in assay [10]: Interleukin 17A (IL17A), IL17A (gene 3605)
The assay can be described thus: BSK_BT_xIL17A: BioMAP Diversity Plus: BT Assay for Interleukin 17A (IL17A) Biomarker Activity (AID 2284229). The conditions noted are these: primary human B cells with PBMC. The method, boiled down:
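Luminex xMAP readout of secreted IL-17A; human B cell + PBMC co-culture; 24 h post-dose; positive-direction fit vs DMSO negative control.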

Read-out in assay [11]: Tumor necrosis factor (Homo sapiens) (UniProt P01375)
Description: BSK_BT_xTNFa: BioMAP Diversity Plus: BT Assay for Tumor necrosis factor alpha (TNF-alpha) Biomarker Activity (AID 2284230). Particulars: primary human B cells with PBMC. An outline of the steps:
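Read-out: Luminex xMAP quantitation of secreted TNF-alpha from a B cell/PBMC co-culture 24 h after compound addition. Signal analysed relative to DMSO vehicle, positive fitting direction.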

Read-out in assay [12]: Vascular cell adhesion molecule 1 (VCAM1), VCAM1 (gene 7412)
Description: BSK_MyoF_VCAM1: BioMAP Diversity Plus: MyoF Assay for Vascular cell adhesion molecule 1 (VCAM1) Biomarker Activity (AID 2284231). Particulars: primary human lung fibroblasts. An outline of the steps:
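MyoF system, lung fibroblasts; 24 h post-dose; VCAM-1 by ELISA; gain-of-signal fit vs DMSO baseline.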

Read-out in assay [13]: Collagen I, COL1A1 (gene 1277)
Description: BSK_MyoF_CollagenI: BioMAP Diversity Plus: MyoF Assay for Collagen I Biomarker Activity (AID 2284238). Particulars: primary human lung fibroblasts. The method, boiled down: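 ELISA readout of Collagen I after 24 h chemical treatment of primary human lung fibroblast cultures; gain of signal scored relative to DMSO vehicle baseline.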

Read-out in assay [14]: Collagen III, COL3A1 (gene 1281)
The assay can be described thus: BSK_MyoF_CollagenIII: BioMAP Diversity Plus: MyoF Assay for Collagen III Biomarker Activity (AID 2284239). The conditions noted are these: primary human lung fibroblasts. An outline of the steps: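 Lung fibroblast culture; 24 h compound exposure; collagen III by ELISA; gain-of-signal fit vs DMSO baseline.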

Read-out in assay [15]: Interleukin 17F (IL17F), IL17F (gene 112744)
Description: BSK_BT_xIL17F: BioMAP Diversity Plus: BT Assay for Interleukin 17F (IL17F) Biomarker Activity (AID 2284243). The conditions noted are these: primary human B cells with PBMC. The method, boiled down: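 Secreted IL-17F, read on LumineX xMAP beads, was taken as the endpoint. Cultures combined human B cells and peripheral blood mononuclear cells, sampled 24 hours after dosing, with DMSO serving as negative control.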

Read-out in assay [16]: Actin alpha 1 (ACTA1), ACTA1 (gene 58)
The assay can be described thus: BSK_MyoF_ACTA1: BioMAP Diversity Plus: MyoF Assay for Actin alpha 1 (ACTA1) Biomarker Activity (AID 2284244). The conditions noted are these: primary human lung fibroblasts. An outline of the steps: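 Human lung fibroblast (MyoF system) cultures dosed with test chemical; alpha-SMA measured by ELISA 24 h after dosing, normalized to DMSO control. Cytotoxicity tracked in parallel cultures by SRB total-protein staining.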

Read-out in assay [17]: Interleukin 2 (IL2), IL2 (gene 3558)
The assay can be described thus: BSK_BT_xIL2: BioMAP Diversity Plus: BT Assay for Interleukin 2 (IL2) Biomarker Activity (AID 2284245). The conditions noted are these: primary human B cells with PBMC. The method, boiled down:
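Human B cell plus PBMC co-culture, 24 h after chemical dosing; secreted IL-2 quantified by Luminex xMAP multiplex, fitted for signal gain against DMSO baseline.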

Read-out in assay [18]: Basic fibroblast growth factor (bFGF), FGF2 (gene 2247)
Description: BSK_MyoF_bFGF: BioMAP Diversity Plus: MyoF Assay for Basic fibroblast growth factor (bFGF) Biomarker Activity (AID 2284246). The conditions noted are these: primary human lung fibroblasts. An outline of the steps:
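Human lung fibroblast cultures were dosed and measured 24 h later in 96-well format. bFGF biomarker levels quantified by ELISA, with activity fitted in the positive direction against DMSO.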

Assay [19] in a line: TAMU_PeakParms_SingleDonor1434_QT: Texas A&M University (TAMU) 1.5-hr Human Induced Pluripotent Stem Cell (iPSC)-derived Cardiomyocytes Calcium (Ca+2) Flux Assay for Cardiotoxicity: QT (decay-rise ratio) (AID 2284235; active means hit-call score of the fitted dose curve at least 0.9, where 1 is the maximum). The method, boiled down:
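iPSC-derived cardiomyocytes (single donor 1434) dosed at 0.2, 1, 10, 100 uM final in 0.5% DMSO, 90 min at 37C. Ca2+ flux fluorescence decay/rise ratio; EC05 (5% increase versus DMSO) as POD, excluding beat-arrest and severe-notch data.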

A short description of assay [20]: TAMU_HCS_1.5hr_SingleDonor1434_Cytotoxicity: Cytotoxicity Assessment using High-content Screening (HCS) Fluorescent Imaging for the Texas A&M University (TAMU) 1.5-hr Human Induced Pluripotent Stem Cell (iPSC)-derived Cardiotoxicity Assay (AID 2284234; active means hit-call score of the fitted dose curve at least 0.9, where 1 is the maximum). An outline of the steps: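 Human iPSC-derived cardiomyocytes dosed at 0.2, 1, 10, 100 uM final (0.5% DMSO) for 90 min at 37 C. Hoechst 33342-stained nuclei counted by 10x high-content imaging; POD is EC10, a 10% drop in total cell count versus DMSO.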

Sequence of Tumor necrosis factor (Homo sapiens) (P01375 whole entry, looked up): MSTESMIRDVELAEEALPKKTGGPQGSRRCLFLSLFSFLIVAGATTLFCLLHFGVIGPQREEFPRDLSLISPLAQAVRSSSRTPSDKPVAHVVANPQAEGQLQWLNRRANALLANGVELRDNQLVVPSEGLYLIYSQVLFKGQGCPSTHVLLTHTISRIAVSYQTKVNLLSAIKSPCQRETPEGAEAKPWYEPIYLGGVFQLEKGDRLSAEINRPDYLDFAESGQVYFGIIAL

`O=C(O)COc1ccc(Cl)cc1Cl`: the outcome in assay [1], in assay [2], in [3] and in assay [4] was inactive.
As a reminder, the AC50 is the concentration at which the activity in the assay is half-maximal. For the molecule `CC[C@H](C)[C@H]1O[C@]2(C=C[C@@H]1C)C[C@@H]1C[C@@H](C/C=C(\C)[C@@H](O[C@H]3C[C@H](OC)[C@@H](O[C@H]4C[C@H](OC)[C@@H](O)[C@H](C)O4)[C@H](C)O3)[C@@H](C)/C=C/C=C3\CO[C@@H]4[C@H](O)C(C)=C[C@@H](C(=O)O1)[C@]34O)O2` (tested in a mixture with another compound), the AC50 is 13.3 µM (active) in assay [1]; 8.26 µM (active) in assay [2]; 3.64 µM (active) in assay [3]; 3.34 µM (active) in assay [4]; 1.55 µM (active) in assay [5].
As to `COP(=S)(OC)Oc1ccc([N+](=O)[O-])cc1`, the molecule was called inactive in assay [6], in assay [3] and in assay [4]. The figures for the AC50 in assay [1], in [2] and in assay [5] were 2.98 µM (active), 23.2 µM (active) and 22.1 µM (active), respectively.
For the molecule `CC1(c2ccc(Oc3ccccc3)cc2)OC(=O)N(Nc2ccccc2)C1=O` (configuration not stated), the AC50 in assay [1] was 23.8 µM (active); in assay [2], 50 µM (active); in [4] it was 10.9 µM (active); in assay [5], 10.9 µM (active). Also, the result in assay [3] was inactive.
Regarding `CNC(=O)CSP(=S)(OC)OC`, the molecule was classed as inactive in assay [2], in assay [3], in [4] and in [5]. Further, the concentration at half-maximal activity (AC50) in assay [5] is 50 µM (active).
`O=S(=O)(O)C(F)(F)C(F)(F)C(F)(F)C(F)(F)C(F)(F)C(F)(F)C(F)(F)C(F)(F)F`: the result in [7], in [8], in assay [9], in assay [10], in assay [11] and in assay [12] was inactive. Further, the result in assay [1], in assay [2], in assay [13], in assay [14], in [3] and in [4] was inactive. Also, the outcome in assay [5], in assay [15], in assay [16], in assay [17] and in assay [18] was inactive. Also, the concentration at half-maximal activity (AC50) is 19.5 µM (active) in assay [8] and 20.4 µM (active) in [6].
Regarding `CN1CSC(=S)N(C)C1`, the result in assay [19] was inactive.
As for `CCOCN(C(=O)CCl)c1c(C)cccc1CC`, the concentration at half-maximal activity (AC50) in assay [20] was 81.6 µM (active).
For the molecule `COP(=O)(OC)OC=C(Cl)Cl`, the outcome in assay [1], in [2], in assay [3] and in [4] was inactive. Moreover, the values for the AC50 in assay [2] and in [5] were 70 µM (active) and 81.4 µM (active), respectively.
For the molecule `CC(C)N(C(=O)COc1nnc(C(F)(F)F)s1)c1ccc(F)cc1`, the result in assay [6], in [1], in assay [2], in assay [3] and in assay [4] was inactive.
